Screen size: about 1,100 compounds; about 340 (31%) were called active. Not shown: some 40% with an inconclusive outcome. Only a sample is shown. Unmarked numbers belong to inactive results. Calls follow the shape of the dose curve; as a rule, active = well fitted inhibition curve with a large enough effect; inconclusive = small, poorly fitted or top-dose-only effect; inactive = flat fitted curve, though single readings scatter.
target: Phosphatidylinositol 5-phosphate 4-kinase type-2 alpha (Homo sapiens) (UniProt P48426); assay: qHTS for Inhibitors of PI5P4K: Confirmation in Primary Assay; conditions: PI5P4Kalpha enzyme, ADP-Glo luminescence, 60 min; series mostly up to 76.9 µM; activity change, negative = inhibition: at the top concentration; also: nearly all actives have a fitted effect of over 65% in size
Summary of the method: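 ADP-Glo luminescence end-point quantified ADP produced by PI5P4Kα after 60 min at room temperature with 5 microM ATP. Buffer: HEPES pH 7.4, EGTA, 0.1% CHAPS, 5% DMSO final; compounds added before ATP.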
% is scaled to controls: 0 for no effect and ±100 for the full control effect; potency is read from the fitted curve at half-maximal effect.

Chain of Phosphatidylinositol 5-phosphate 4-kinase type-2 alpha (Homo sapiens) (P48426 whole entry, looked up): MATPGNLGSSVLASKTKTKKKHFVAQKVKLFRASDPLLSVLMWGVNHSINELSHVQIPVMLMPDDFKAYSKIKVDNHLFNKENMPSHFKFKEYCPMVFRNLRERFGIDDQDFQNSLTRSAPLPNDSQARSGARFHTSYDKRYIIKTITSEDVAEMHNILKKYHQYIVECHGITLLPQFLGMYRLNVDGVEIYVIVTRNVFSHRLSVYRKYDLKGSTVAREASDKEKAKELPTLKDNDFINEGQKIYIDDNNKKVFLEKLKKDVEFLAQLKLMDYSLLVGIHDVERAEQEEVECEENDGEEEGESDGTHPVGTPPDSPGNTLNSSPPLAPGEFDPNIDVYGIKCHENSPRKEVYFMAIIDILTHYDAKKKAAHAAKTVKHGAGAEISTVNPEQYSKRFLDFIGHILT

SMILES	Potency	activity change, negative = inhibition
O=C(Cc1cccs1)N(CC1CCCO1)C1(C(=O)NC2CCCCC2)CCCCC1 (stereo unspecified)		1.04%
CCCNC(=O)C1(C)CCCN(C(=O)c2cc(C)nn2C(C)(C)C)C1 (stereo unspecified)		0.849%
CC(=O)c1cccc(NC(=O)c2cc(-c3ccco3)nc3ccccc23)c1		-24.5%
COc1ccc(N2CSC3=C(C#N)C(c4ccc(OC)c(OC)c4)CC(=O)N3C2)c(OC)c1 (stereo unspecified)	12.6 µM (active)	
Cc1ccnc2nc(C(=O)OCC(=O)NC3CCCC(C)C3C)nn12 (stereo unspecified)		5.28%
O=C(COC(=O)Cc1ccsc1)Nc1cccc(F)c1		9.86%
Cc1ccc(N(C(=O)CNC(=O)c2ccco2)C(C(=O)NC2CCCC2)c2cccnc2)c(C)c1 (stereo unspecified)		0.488%
O=C(Nc1ccc(Cl)cc1)Nc1ccccc1CC[N+](=O)[O-]		-4.4%
S=C(NCc1ccco1)NCc1ccco1	14.1 µM (active)	
COc1ccc(CN2CCC(=O)N([C@H](CO)CC(C)C)CC2)cc1OC		-0.623%
O=C(Nc1nc(-c2ccco2)cs1)c1ccccc1		-26.7%
COc1ccc(CC(=O)NCC(=O)NC(Cc2ccccc2)C(=O)O)cc1 (stereo unspecified)		4.47%
Cc1ccc(-n2c(SCC(=O)Nc3ccc4c5c(cccc35)CC4)nc(O)cc2=O)cc1		-25.8%
Cc1ccc(S(=O)c2ccc(NC(=O)C3CC3)cc2C#N)cc1 (stereo unspecified)		0.926%
Cc1ccc(-c2csc(NC(=O)c3ccno3)n2)cc1	28.2 µM (active)	
C[C@H](NC(=O)c1cc2c(cn1)[nH]c1ccccc12)C(=O)O	10 µM (active)	
Cc1cc(NC(=O)CSc2sc3c(O)cc(=O)[nH]c3c2C#N)ccc1Br	8.91 µM (active)	
Cc1noc(C)c1C(=O)Nc1ccc(-n2ccc(C(F)(F)F)n2)cc1		19.3%
CC(C)(C(=O)N1CCC1(C)C(=O)NS(=O)(=O)c1ccc(C#N)cc1)c1ccccc1 (stereo unspecified)		0.35%
CCCOc1ccc(CSc2ncn[nH]2)cc1		1.37%
COc1ccc(-c2csc(NC(=O)c3ccccc3F)c2C(=O)O)cc1		-21.7%
O=C(NCCCN1CCOCC1)c1sc2cc([N+](=O)[O-])ccc2c1Cl	14.1 µM (active)	
Cc1ccc(-c2cc(C(=O)O)c3cc(Br)ccc3n2)o1	25.1 µM (active)	
CC1=NN(c2nc(-c3ccc(Cl)cc3)cs2)C(=O)C1	15.8 µM (active)	
O=C(NCc1ccc(F)cc1)C1CCN(c2cnccn2)CC1		4.11%
CCOC(=O)Nc1ccc2c(CNC(C)c3ccccc3OC)cc(=O)oc2c1 (stereo unspecified)		-1.24%

Source: PubChem BioAssay AID743286 (National Center for Advancing Translational Sciences (NCATS), 2014)
